# High-throughput results: PubChem BioAssay, Buhrlage Lab, Dana-Farber Cancer Institute and Novartis Institutes for BioMedical Research (Cambridge, Mass)
# USP17 inh: human USP17-like deubiquitinase inhibition | A8MUK1 | AID 1645855 | purified USP17, Ub-rhodamine cleavage fluorescence, 3 h | inhibition, % at 50 µM | 6.5% of 47,000 active
# Target sequence (A8MUK1 whole entry, looked up): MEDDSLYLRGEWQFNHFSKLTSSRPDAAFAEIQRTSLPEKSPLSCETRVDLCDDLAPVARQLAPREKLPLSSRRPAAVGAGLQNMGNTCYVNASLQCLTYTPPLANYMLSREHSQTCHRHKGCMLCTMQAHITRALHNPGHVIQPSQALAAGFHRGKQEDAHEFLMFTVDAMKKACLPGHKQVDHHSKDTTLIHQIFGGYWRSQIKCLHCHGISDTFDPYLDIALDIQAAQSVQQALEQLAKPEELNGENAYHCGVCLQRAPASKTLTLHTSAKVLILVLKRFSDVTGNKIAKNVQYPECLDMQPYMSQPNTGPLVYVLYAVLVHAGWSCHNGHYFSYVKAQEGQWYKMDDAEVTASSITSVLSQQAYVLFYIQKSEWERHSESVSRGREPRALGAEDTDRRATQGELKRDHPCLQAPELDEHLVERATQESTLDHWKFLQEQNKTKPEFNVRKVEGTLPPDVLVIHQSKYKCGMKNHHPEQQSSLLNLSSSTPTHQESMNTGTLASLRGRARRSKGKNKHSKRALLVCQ
# USP30 block: human USP30 deubiquitinase inhibition; AID 1645860; Q70CQ3; 5.3% of 47,000 active; purified USP30, Ub-rhodamine cleavage fluorescence; inhibition, % at 25 µM
# USP28 inh: inhibitors of human USP28 deubiquitinase; AID 1645857; 3% of 47,000 active; inhibition, % at 25 µM; purified USP28, Ub-rhodamine cleavage fluorescence, 30 min
# Active calls of the source: *; i = inactive; . = no result shown. Most compounds without a hit are left out; they make up all but 11% or so of the library. Cut-off read from the data, not from the text of the source: active = inhibition above about 30%; inactive = the rest.
SMILES,USP17 inh,USP30 block,USP28 inh
O=C(O)c1ccc(-c2cnn(-c3ccccc3)c2)nc1,-25.5,-73.5,-7.6
COc1ccccc1OCC(=O)Nc1ccc(S(=O)(=O)Nc2cc(C)cc(C)c2)cc1,-5.1,5.2,0.4
CC(Nc1ncnc2cc(-c3ccc(Cl)cc3)sc12)c1ccccn1 (stereo not drawn),-18.8,-0.4,6.8
Cc1noc(-c2ccc(N3CCCC(C(=O)Nc4cccc(F)c4C)C3)nc2)n1 (stereo not drawn),18.0,-11.9,-0.1
COc1ccc(NC(=O)CSc2cc(N3CCCCC3)ncn2)cc1OC,0.7,12.5,13.0
Cc1occc1-c1cc2nc3c(c(=O)n2[nH]1)CN(Cc1ccnn1C)CC3,-6.1,-113.3,-29.5
Cc1cc(=O)oc2cc(OCC(=O)Nc3cc(Cl)ccc3N3CCOCC3)ccc12,41.7*,50.3*,15.5
O=C(Nc1ccc(N2CCOCC2)cc1)c1cccc(S(=O)(=O)N2CCCC2)c1,12.1,15.6,4.9
Cc1cccc(-n2nnc3c(=O)n(CC(=O)Nc4ccc5c(c4)OCCO5)cnc32)c1,0.3,-9.3,-0.2
Cc1cc(OCCOCCN2CCN(C)CC2)cc(C)c1Cl,0.0,4.6,33.2*
O=C(Cc1nnc(-c2ccccn2)o1)NCc1ccc(F)cc1,-11.7,0.0,-0.2
Cc1nc(Nc2nnc(C)s2)cc(C2CCCN2)n1 (stereo not drawn),-5.1,1.4,-4.7
CCOC(=O)N1CCN(C(=O)c2cn3ccnc(-c4ccccc4)c3n2)CC1,8.7,6.5,7.3
O=C(Nc1ccc(Cn2cncn2)cc1)c1ccc2c(c1)OCO2,3.5,15.0,45.0*
c1cncc(-c2nc(Nc3ccc4c(c3)OCCO4)c3ccccc3n2)c1,42.0*,52.8*,43.7*
Fc1ccc2[nH]c3c(N4CCCC4)ncnc3c2c1,-8.6,6.2,-0.7
CC(C)(C)c1ccc(Nc2nc(-c3cccnc3)nc3ccccc23)cc1,-13.0,-68.3,-18.9
Cc1ccccc1-c1noc2ncnc(NCc3ccco3)c12,0.1,5.6,7.2
CCc1cnc(N2CCC3(CC3C(=O)N(C)Cc3ccccn3)C2)nc1 (stereo not drawn),-91.6,-303.2,-82.3
O=C(Nc1ccccc1)C1CCCN(C(=O)c2cc3ccccc3[nH]2)C1 (stereo not drawn),59.9*,33.4*,9.4
CCCCNc1cc(C)nc2nc(-c3cccnc3)nn12,2.6,-2.8,0.2
N#Cc1ccc(NCC(=O)Nc2ccc3c(c2)OCCO3)cc1,4.3,15.7,27.8
CN(C)CCC(=O)c1ccc2c(c1)CCCO2,5.4,13.9,9.6
Cc1cc(C)n2nc(CN(C(=O)COc3ccccc3)c3ccccc3)nc2n1,-9.3,.,.
O=C(Cc1nc(-c2ccccc2)n[nH]1)NCc1ccc(F)cc1,-9.3,7.5,3.2
SMILES,USP17 inh,USP30 block,USP28 inh
CCOc1ccccc1NC(=O)Cn1ccn2nc(-c3ccc(OC)cc3)cc2c1=O,50.3*,43.2*,6.1
Cc1cc(Nc2ccc(C(=O)NCc3ccco3)cc2)n2nc(-c3cccnc3)nc2n1,74.7*,30.3*,11.0
CC(=O)OCCc1c(C)nc2c(C#N)cnn2c1N1CCCC1,-7.6,-8.3,-7.0
O=C(NC1CCN(Cc2ccccc2)CC1)c1[nH]nc2c1COc1ccccc1-2,19.0,7.8,66.6*
NC(=O)N1CCCCCC1C1CCN(c2ncnc3ccsc23)CC1 (stereo not drawn),23.6,32.0*,15.3
COc1cccc(-c2ccc3nc(N4CCC(C(N)=O)CC4)sc3n2)c1,48.6*,8.0,2.0
CCOc1ncccc1C(=O)N1C[C@H]2CC[C@@H](Nc3cnccn3)[C@H]2C1,-3.9,-142.6,-3.3
CCc1ccc(NS(=O)(=O)c2c[nH]c3ccc([N+](=O)[O-])cc23)cc1,60.2*,65.8*,24.7
CC1=C(c2ccc(Cl)cc2)S(=O)(=O)NC1=NCC(=O)Nc1ccc(F)cc1,64.1*,43.6*,7.1
O=C(c1ccnnc1)N1CCCC(c2cncc(Oc3ccccc3)n2)C1 (stereo not drawn),-2.1,0.2,-25.7
Cc1ccc(S(=O)(=O)N2CCCC(c3nc(-c4cccnc4)no3)C2)cc1C (stereo not drawn),-5.1,-2.8,-6.5
O=C(Cn1cnc2onc(-c3ccccc3F)c2c1=O)NCCCc1ccccc1,22.0,24.3,18.6
Cc1ccc(NC(=O)Cn2cc(-c3nc(C4CC4)no3)ccc2=O)cc1,15.1,36.2*,14.5
COc1ccccc1C1CC(c2ccccc2)N(C(=O)CC(C)C)c2ncnn21 (stereo not drawn),27.3,30.8*,14.2
O=C(CN1CCn2nc(-c3ccccc3)cc2C1=O)NCCc1ccc(Cl)cc1,25.4,27.6,5.9
COc1ccccc1CNC(=O)c1ccccc1-c1ccccc1,0.1,-17.9,-6.7
